Common to all, as to experiment: PBM; 200 nM protein, PBS
Details in all cases: dsDNA, one strand shown

Assay [1] deals with HESX1 (Homo sapiens, UniProt Q9UBX0 95-180, R165K).
The target of assay [2] is HOXB4 (Homo sapiens, UniProt P17483 148-234).
Assay [3] deals with SHOX (Homo sapiens, UniProt O15266 103-189).
Assay [4] deals with HESX1 (Homo sapiens, UniProt Q9UBX0 95-180).
For the next assay, the target named is HOXA4 (Homo sapiens, UniProt Q00056 201-287, R217L).
For assay [5], the target named is HOXB4 (Homo sapiens, UniProt P17483 148-234, V174I).
The target of assay [6] is ALX1 (Homo sapiens, UniProt Q15699 118-204, L144V).
The target of assay [7] is ALX3 (Homo sapiens, UniProt O95076 139-225, N203Q).
For assay [8], the target named is SHOX (Homo sapiens, UniProt O15266 103-189, R173C).
In assay [9] the target is ALX1 (Homo sapiens, UniProt Q15699 118-204, L144R).
Assay [10] concerns the target ALX3 (Homo sapiens, UniProt O95076 139-225).
Assay [11] has as its target PROP1 (Homo sapiens, UniProt O75360 56-141).
Assay [12] addresses HESX1 (Homo sapiens, UniProt Q9UBX0 95-180, R109Q).
Assay [13] concerns the target PROP1 (Homo sapiens, UniProt O75360 56-141, R99H).
Assay [14] addresses ALX3 (Homo sapiens, UniProt O95076 139-225, L168Q).
Assay [15] deals with HESX1 (Homo sapiens, UniProt Q9UBX0 95-180, P111T).
Assay [16] deals with ALX3 (Homo sapiens, UniProt O95076 139-225, L168V).
Assay [17] addresses PROP1 (Homo sapiens, UniProt O75360 56-141, F88S).
Assay [18] has as its target HESX1 (Homo sapiens, UniProt Q9UBX0 95-180, F115L).
For assay [19], the target named is ALX3 (Homo sapiens, UniProt O95076 139-225, N203S).
Chain of ALX3 (Homo sapiens, UniProt O95076 139-225, N203S) (O95076 139-225 N203S): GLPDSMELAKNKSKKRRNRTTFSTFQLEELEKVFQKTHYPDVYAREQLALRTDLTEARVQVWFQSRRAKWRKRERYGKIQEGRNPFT

Chain of PROP1 (Homo sapiens, UniProt O75360 56-141, F88S) (O75360 56-141 F88S): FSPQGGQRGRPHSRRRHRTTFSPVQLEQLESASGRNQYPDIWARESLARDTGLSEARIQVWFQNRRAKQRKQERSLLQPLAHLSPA
Chain of PROP1 (Homo sapiens, UniProt O75360 56-141) (O75360 56-141): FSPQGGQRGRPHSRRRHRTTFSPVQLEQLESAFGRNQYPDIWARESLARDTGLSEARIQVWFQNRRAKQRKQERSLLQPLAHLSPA
Chain of ALX1 (Homo sapiens, UniProt Q15699 118-204, L144R) (Q15699 118-204 L144R): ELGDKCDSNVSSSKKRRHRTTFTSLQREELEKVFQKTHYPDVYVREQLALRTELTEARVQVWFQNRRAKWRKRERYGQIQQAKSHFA
Chain of ALX3 (Homo sapiens, UniProt O95076 139-225, L168Q) (O95076 139-225 L168Q): as the sequence (O95076 139-225 N203S) above, with L30Q, S65N counted along it
Chain of HESX1 (Homo sapiens, UniProt Q9UBX0 95-180, P111T) (Q9UBX0 95-180 P111T): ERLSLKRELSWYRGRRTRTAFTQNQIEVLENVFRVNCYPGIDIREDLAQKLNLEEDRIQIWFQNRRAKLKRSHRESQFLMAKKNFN
Chain of HESX1 (Homo sapiens, UniProt Q9UBX0 95-180) (Q9UBX0 95-180): as the sequence (Q9UBX0 95-180 P111T) above, with T17P counted along it
Chain of HOXB4 (Homo sapiens, UniProt P17483 148-234, V174I) (P17483 148-234 V174I): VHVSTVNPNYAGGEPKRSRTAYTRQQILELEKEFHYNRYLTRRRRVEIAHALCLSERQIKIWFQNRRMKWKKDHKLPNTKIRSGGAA
Chain of HOXA4 (Q00056 201-287 R217L): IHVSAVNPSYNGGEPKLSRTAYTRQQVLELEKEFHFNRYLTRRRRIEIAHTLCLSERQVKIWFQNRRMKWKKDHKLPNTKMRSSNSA
Chain of SHOX (Homo sapiens, UniProt O15266 103-189) (O15266 103-189): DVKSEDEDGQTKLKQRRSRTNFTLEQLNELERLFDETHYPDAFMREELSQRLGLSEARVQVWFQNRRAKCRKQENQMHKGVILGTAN
Chain of ALX3 (Homo sapiens, UniProt O95076 139-225, L168V) (O95076 139-225 L168V): as the sequence (O95076 139-225 N203S) above, with L30V, S65N counted along it
Chain of HESX1 (Homo sapiens, UniProt Q9UBX0 95-180, F115L) (Q9UBX0 95-180 F115L): as the sequence (Q9UBX0 95-180 P111T) above, with T17P, F21L counted along it
Chain of SHOX (Homo sapiens, UniProt O15266 103-189, R173C) (O15266 103-189 R173C): as the sequence (O15266 103-189) above, with R71C counted along it
Chain of HOXB4 (Homo sapiens, UniProt P17483 148-234) (P17483 148-234): as the sequence (P17483 148-234 V174I) above, with I27V counted along it
Chain of ALX1 (Homo sapiens, UniProt Q15699 118-204, L144V) (Q15699 118-204 L144V): as the sequence (Q15699 118-204 L144R) above, with R27V counted along it
Chain of ALX3 (Homo sapiens, UniProt O95076 139-225) (O95076 139-225): as the sequence (O95076 139-225 N203S) above, with S65N counted along it
Chain of HESX1 (Homo sapiens, UniProt Q9UBX0 95-180, R109Q) (Q9UBX0 95-180 R109Q): as the sequence (Q9UBX0 95-180 P111T) above, with R15Q, T17P counted along it
Chain of PROP1 (Homo sapiens, UniProt O75360 56-141, R99H) (O75360 56-141 R99H): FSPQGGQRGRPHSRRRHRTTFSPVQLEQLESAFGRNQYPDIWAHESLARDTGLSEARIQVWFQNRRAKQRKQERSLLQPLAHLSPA
Chain of HESX1 (Homo sapiens, UniProt Q9UBX0 95-180, R165K) (Q9UBX0 95-180 R165K): as the sequence (Q9UBX0 95-180 P111T) above, with T17P, R71K counted along it
Chain of ALX3 (Homo sapiens, UniProt O95076 139-225, N203Q) (O95076 139-225 N203Q): as the sequence (O95076 139-225 N203S) above, with S65Q counted along it

For the sequence ATAATTAA, the binding signal was 13.5 upbm affinity estimate (log intensity, higher = more binding, comparable within an allelic series) in the assay with HESX1 [1]; 13.6 upbm affinity estimate (log intensity, higher = more binding, comparable within an allelic series) with HOXB4 [2]; 12.7 upbm affinity estimate (log intensity, higher = more binding, comparable within an allelic series) in the assay with SHOX [3]; 13.3 upbm affinity estimate (log intensity, higher = more binding, comparable within an allelic series) with HESX1 [4]; 13 upbm affinity estimate (log intensity, higher = more binding, comparable within an allelic series) with HOXA4; 14.4 upbm affinity estimate (log intensity, higher = more binding, comparable within an allelic series) with HOXB4 [5]. Besides, the binding signal is 12.3 upbm affinity estimate (log intensity, higher = more binding, comparable within an allelic series) with ALX1 [6]; 8.66 upbm affinity estimate (log intensity, higher = more binding, comparable within an allelic series) in the assay with ALX3 [7]; 10.3 upbm affinity estimate (log intensity, higher = more binding, comparable within an allelic series) with SHOX [8]; 11.9 upbm affinity estimate (log intensity, higher = more binding, comparable within an allelic series) with ALX1 [9]; 12.9 upbm affinity estimate (log intensity, higher = more binding, comparable within an allelic series) with ALX3 [10]; 11.9 upbm affinity estimate (log intensity, higher = more binding, comparable within an allelic series) in the assay with PROP1 [11]. In addition, the binding signal is 9.82 upbm affinity estimate (log intensity, higher = more binding, comparable within an allelic series) with HESX1 [12]; 11.9 upbm affinity estimate (log intensity, higher = more binding, comparable within an allelic series) with PROP1 [13]; 11.2 upbm affinity estimate (log intensity, higher = more binding, comparable within an allelic series) in the assay with ALX3 [14]; 12 upbm affinity estimate (log intensity, higher = more binding, comparable within an allelic series) with HESX1 [15]; 10.9 upbm affinity estimate (log intensity, higher = more binding, comparable within an allelic series) in the assay with ALX3 [16]; 8.13 upbm affinity estimate (log intensity, higher = more binding, comparable within an allelic series) with PROP1 [17]. The binding signal is 8.29 upbm affinity estimate (log intensity, higher = more binding, comparable within an allelic series) with HESX1 [18] and 8.77 upbm affinity estimate (log intensity, higher = more binding, comparable within an allelic series) with ALX3 [19].
Turning to AATTAATT, the binding signal with HESX1 [1] was 13.4 upbm affinity estimate (log intensity, higher = more binding, comparable within an allelic series); with HOXB4 [2], 13.4 upbm affinity estimate (log intensity, higher = more binding, comparable within an allelic series); in the assay with SHOX [3], 12.8 upbm affinity estimate (log intensity, higher = more binding, comparable within an allelic series); with HESX1 [4], 13.2 upbm affinity estimate (log intensity, higher = more binding, comparable within an allelic series); in the assay with HOXA4, 12.8 upbm affinity estimate (log intensity, higher = more binding, comparable within an allelic series); with HOXB4 [5], 14.1 upbm affinity estimate (log intensity, higher = more binding, comparable within an allelic series). Also, the binding signal was 12.4 upbm affinity estimate (log intensity, higher = more binding, comparable within an allelic series) with ALX1 [6]; 8.51 upbm affinity estimate (log intensity, higher = more binding, comparable within an allelic series) in the assay with ALX3 [7]; 10.3 upbm affinity estimate (log intensity, higher = more binding, comparable within an allelic series) with SHOX [8]; 12 upbm affinity estimate (log intensity, higher = more binding, comparable within an allelic series) in the assay with ALX1 [9]; 13 upbm affinity estimate (log intensity, higher = more binding, comparable within an allelic series) in the assay with ALX3 [10]; 12.1 upbm affinity estimate (log intensity, higher = more binding, comparable within an allelic series) with PROP1 [11]. Moreover, the binding signal is 10.3 upbm affinity estimate (log intensity, higher = more binding, comparable within an allelic series) with HESX1 [12]; 12.2 upbm affinity estimate (log intensity, higher = more binding, comparable within an allelic series) with PROP1 [13]; 11.3 upbm affinity estimate (log intensity, higher = more binding, comparable within an allelic series) in the assay with ALX3 [14]; 11.8 upbm affinity estimate (log intensity, higher = more binding, comparable within an allelic series) with HESX1 [15]; 10.9 upbm affinity estimate (log intensity, higher = more binding, comparable within an allelic series) with ALX3 [16]; 8.05 upbm affinity estimate (log intensity, higher = more binding, comparable within an allelic series) with PROP1 [17]. Moreover, the binding signal was 8.57 upbm affinity estimate (log intensity, higher = more binding, comparable within an allelic series) in the assay with HESX1 [18] and 8.78 upbm affinity estimate (log intensity, higher = more binding, comparable within an allelic series) in the assay with ALX3 [19].
Regarding TAATTATA, the binding signal with HESX1 [1] was 12.8 upbm affinity estimate (log intensity, higher = more binding, comparable within an allelic series); with HOXB4 [2], 13.5 upbm affinity estimate (log intensity, higher = more binding, comparable within an allelic series); in the assay with SHOX [3], 12.3 upbm affinity estimate (log intensity, higher = more binding, comparable within an allelic series); with HESX1 [4] it was 12.9 upbm affinity estimate (log intensity, higher = more binding, comparable within an allelic series); in the assay with HOXA4 it was 12.7 upbm affinity estimate (log intensity, higher = more binding, comparable within an allelic series); in the assay with HOXB4 [5], 14.3 upbm affinity estimate (log intensity, higher = more binding, comparable within an allelic series). Also, the binding signal in the assay with ALX1 [6] was 12 upbm affinity estimate (log intensity, higher = more binding, comparable within an allelic series); in the assay with ALX3 [7] it was 8.6 upbm affinity estimate (log intensity, higher = more binding, comparable within an allelic series); with SHOX [8], 9.85 upbm affinity estimate (log intensity, higher = more binding, comparable within an allelic series); with ALX1 [9], 11.6 upbm affinity estimate (log intensity, higher = more binding, comparable within an allelic series); with ALX3 [10], 12.8 upbm affinity estimate (log intensity, higher = more binding, comparable within an allelic series); with PROP1 [11], 11.7 upbm affinity estimate (log intensity, higher = more binding, comparable within an allelic series). Further, the binding signal was 9.16 upbm affinity estimate (log intensity, higher = more binding, comparable within an allelic series) in the assay with HESX1 [12]; 11.7 upbm affinity estimate (log intensity, higher = more binding, comparable within an allelic series) with PROP1 [13]; 10.9 upbm affinity estimate (log intensity, higher = more binding, comparable within an allelic series) with ALX3 [14]; 11.5 upbm affinity estimate (log intensity, higher = more binding, comparable within an allelic series) with HESX1 [15]; 10.6 upbm affinity estimate (log intensity, higher = more binding, comparable within an allelic series) in the assay with ALX3 [16]; 8.03 upbm affinity estimate (log intensity, higher = more binding, comparable within an allelic series) in the assay with PROP1 [17]. Further, the binding signal with HESX1 [18] was 8.06 upbm affinity estimate (log intensity, higher = more binding, comparable within an allelic series); with ALX3 [19], 8.74 upbm affinity estimate (log intensity, higher = more binding, comparable within an allelic series).

These data come from article PMC11006913.
